Inconclusive results are not listed. For some of these results: Measured potencies and affinities stand elsewhere. Active and inactive are the calls of the source. Unless noted, no rule for the calls is given here.
Experiments:
[1] = circadian clock period modulators, cell-based, LOPAC library, luminescence reporter (AID 2774); settings: circadian reporter cells, at 7 µM, actives lie on both sides;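 also: values are relative to mean of DMSO wells on each plate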
[2] = biological target: 6-phosphogluconate dehydrogenase, decarboxylating (Homo sapiens) (UniProt P52209); test: 6PGD enzyme inhibitors, primary screen, biochemical, human, recombinant enzyme, NADPH absorbance (AID 1159550;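 active = at least 20% inhibition of 6-phosphogluconate dehydrogenase activity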); settings: recombinant 6PGD, NADPH absorbance 341 nm; at 10 µM; stronger effect = higher value
Chain of 6-phosphogluconate dehydrogenase, decarboxylating (Homo sapiens) (P52209 whole entry, looked up, the tested form may be a part): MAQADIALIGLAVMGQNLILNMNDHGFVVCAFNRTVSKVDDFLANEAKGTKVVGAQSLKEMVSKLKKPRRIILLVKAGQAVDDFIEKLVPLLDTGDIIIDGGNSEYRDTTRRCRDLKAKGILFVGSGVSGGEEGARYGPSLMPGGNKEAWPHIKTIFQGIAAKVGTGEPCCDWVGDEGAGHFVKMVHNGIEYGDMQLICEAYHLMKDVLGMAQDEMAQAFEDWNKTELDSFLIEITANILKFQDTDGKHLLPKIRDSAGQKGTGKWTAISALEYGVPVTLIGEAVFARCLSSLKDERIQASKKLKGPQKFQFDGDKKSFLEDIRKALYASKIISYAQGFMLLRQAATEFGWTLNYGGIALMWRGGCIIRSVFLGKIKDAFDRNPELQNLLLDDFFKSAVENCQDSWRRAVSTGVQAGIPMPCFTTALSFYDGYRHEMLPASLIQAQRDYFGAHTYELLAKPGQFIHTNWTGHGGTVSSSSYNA

[3] = biological target: Mitogen-activated protein kinase 7 (Homo sapiens) (UniProt Q13164); test: ERK5 transactivation activators in reporter cells, primary screen, cell-based, HTS (AID 1508626;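 active = luciferase signal above three times the same-plate solvent-only control wells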;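 also: luciferase driven by Gal4-ERK5 fusion binding five Gal4 sites before minimal TATA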); settings: HeLa Gal4-ERK5 transactivation, 18 h, at 5 µM, stronger effect = higher value
Chain of Mitogen-activated protein kinase 7 (Homo sapiens) (Q13164 whole entry, looked up, the tested form may be a part): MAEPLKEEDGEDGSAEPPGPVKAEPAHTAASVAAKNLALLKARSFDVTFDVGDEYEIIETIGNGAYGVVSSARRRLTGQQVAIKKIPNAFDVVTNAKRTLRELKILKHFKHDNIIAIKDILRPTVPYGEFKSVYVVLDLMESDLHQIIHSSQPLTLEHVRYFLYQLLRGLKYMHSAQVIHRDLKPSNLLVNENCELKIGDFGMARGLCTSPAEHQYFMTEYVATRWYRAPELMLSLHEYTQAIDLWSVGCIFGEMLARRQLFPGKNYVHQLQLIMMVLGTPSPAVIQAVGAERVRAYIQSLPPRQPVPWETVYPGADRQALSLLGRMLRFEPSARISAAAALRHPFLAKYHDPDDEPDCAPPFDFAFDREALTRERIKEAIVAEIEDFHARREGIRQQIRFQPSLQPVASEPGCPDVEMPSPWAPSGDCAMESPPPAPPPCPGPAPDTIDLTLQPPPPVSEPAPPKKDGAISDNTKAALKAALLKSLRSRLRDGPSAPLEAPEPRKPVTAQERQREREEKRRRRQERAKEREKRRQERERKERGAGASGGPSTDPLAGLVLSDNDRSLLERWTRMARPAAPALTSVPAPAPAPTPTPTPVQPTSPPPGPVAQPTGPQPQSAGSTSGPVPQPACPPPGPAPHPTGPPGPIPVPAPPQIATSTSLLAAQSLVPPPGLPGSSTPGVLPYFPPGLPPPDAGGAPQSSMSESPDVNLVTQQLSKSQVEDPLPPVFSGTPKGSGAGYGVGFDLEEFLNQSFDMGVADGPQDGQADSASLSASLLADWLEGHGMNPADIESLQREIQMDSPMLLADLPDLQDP

[4] = liver-stage malaria parasite growth inhibition, primary screen, cell-based, HepG2, luciferase luminescence, HepG2 viability (AID 624349; in the data active = parasite load remaining mostly below about 12%, no sharp cut-off; inactive = mostly above about 10%;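 also: 100% = mean of DMSO negative control wells on the same plate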); settings: P. berghei liver stage in HepG2, luciferase luminescence, concentration not given here; parasite load remaining: stronger effect = lower value; viability: measured here: HepG2 viability without parasites
[5] = sensitizers of A549 cells to miR-34 induction, primary screen, imaging, A549 dox-inducible miR-34, nuclei and caspase counts (AID 1347080;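 active = compounds whose cell count with miR-34 switched on is under 0.7 times the count with it off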); settings: A549 miR-34 inducible, Hoechst nuclei count, 48 h
[6] = biological target: ATP-dependent translocase ABCB1 (Homo sapiens) (UniProt P08183); test: MDR1 (ABCB1) efflux transporter inhibition, cell-based (AID 377; in the data active = fluorescence slope change above about 50%); settings: MDR1-expressing cells, fluorescent substrate accumulation slope; stronger effect = higher value; concentration not given here
Chain of ATP-dependent translocase ABCB1 (Homo sapiens) (P08183 whole entry, looked up): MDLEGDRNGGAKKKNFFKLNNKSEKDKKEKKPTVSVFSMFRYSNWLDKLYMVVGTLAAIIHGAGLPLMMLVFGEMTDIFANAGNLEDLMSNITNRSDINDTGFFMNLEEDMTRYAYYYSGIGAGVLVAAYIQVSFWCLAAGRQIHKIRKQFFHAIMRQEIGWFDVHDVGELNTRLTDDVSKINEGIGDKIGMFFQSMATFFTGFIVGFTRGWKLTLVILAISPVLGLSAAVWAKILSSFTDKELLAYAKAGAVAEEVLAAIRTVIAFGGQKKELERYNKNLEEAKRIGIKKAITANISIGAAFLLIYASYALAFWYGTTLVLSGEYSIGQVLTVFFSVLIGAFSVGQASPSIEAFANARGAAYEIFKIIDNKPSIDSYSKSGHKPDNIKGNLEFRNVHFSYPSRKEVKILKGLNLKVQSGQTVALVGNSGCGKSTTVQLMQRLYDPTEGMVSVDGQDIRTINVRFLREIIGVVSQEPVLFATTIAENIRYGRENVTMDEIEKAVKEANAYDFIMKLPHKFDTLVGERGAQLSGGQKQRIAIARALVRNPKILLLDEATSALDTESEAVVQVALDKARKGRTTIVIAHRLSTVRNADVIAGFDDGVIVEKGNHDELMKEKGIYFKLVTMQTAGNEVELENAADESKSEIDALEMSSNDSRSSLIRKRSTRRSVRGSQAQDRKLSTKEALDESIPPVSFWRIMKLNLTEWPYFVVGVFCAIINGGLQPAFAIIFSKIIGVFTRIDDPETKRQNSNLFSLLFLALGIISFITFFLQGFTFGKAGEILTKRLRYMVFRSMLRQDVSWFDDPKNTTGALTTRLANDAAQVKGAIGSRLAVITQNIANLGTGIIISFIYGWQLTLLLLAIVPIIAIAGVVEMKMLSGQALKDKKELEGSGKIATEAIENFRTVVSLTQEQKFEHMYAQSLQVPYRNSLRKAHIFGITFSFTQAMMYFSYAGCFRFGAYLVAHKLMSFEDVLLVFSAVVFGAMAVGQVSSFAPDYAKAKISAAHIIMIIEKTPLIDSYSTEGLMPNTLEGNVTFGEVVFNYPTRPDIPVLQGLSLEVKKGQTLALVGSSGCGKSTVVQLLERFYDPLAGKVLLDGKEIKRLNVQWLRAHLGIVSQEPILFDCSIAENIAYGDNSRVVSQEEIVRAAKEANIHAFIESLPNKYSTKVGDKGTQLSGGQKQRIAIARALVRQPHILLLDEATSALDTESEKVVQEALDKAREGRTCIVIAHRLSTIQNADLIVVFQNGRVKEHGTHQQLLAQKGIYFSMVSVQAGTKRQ

[7] = antimalarial activity against Dd2 strain (AID 2302;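 active = growth inhibition above 50% at the single 2 µM test dose, taken to imply half-maximal potency below 2 µM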;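 also: 0% = DMSO untreated growth and 100% = chloroquine plus artemisinin killed control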); settings: P. falciparum Dd2 in RBCs, LDH growth readout, 72 h; at 2 µM; stronger effect = higher value
[8] = HepG2 cytotoxicity, primary screen, cytotoxicity control for P. falciparum antimalarial project, cell-based, ATP luminescence (AID 2303;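 active = inhibition above 50%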;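 also: 0% = DMSO wells and 100% = digitonin-killed cells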); settings: HepG2 viability, 24-48 h, at 10 µM, stronger effect = higher value
[9] = biological target: L-lactate dehydrogenase (Plasmodium falciparum (isolate CDC / Honduras)) (UniProt Q27743); test: PfLDH activity inhibition – cell lysate, 3D7 strain, counter-screen for P. falciparum growth inhibition project (AID 2304);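 also: 0% = vehicle and 100% = reference inhibitor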; settings: P. falciparum 3D7 crude extract, LDH APAD/NBT absorbance; at 2 µM; stronger effect = higher value
Chain of L-lactate dehydrogenase (Plasmodium falciparum (isolate CDC / Honduras)) (Q27743 whole entry, looked up): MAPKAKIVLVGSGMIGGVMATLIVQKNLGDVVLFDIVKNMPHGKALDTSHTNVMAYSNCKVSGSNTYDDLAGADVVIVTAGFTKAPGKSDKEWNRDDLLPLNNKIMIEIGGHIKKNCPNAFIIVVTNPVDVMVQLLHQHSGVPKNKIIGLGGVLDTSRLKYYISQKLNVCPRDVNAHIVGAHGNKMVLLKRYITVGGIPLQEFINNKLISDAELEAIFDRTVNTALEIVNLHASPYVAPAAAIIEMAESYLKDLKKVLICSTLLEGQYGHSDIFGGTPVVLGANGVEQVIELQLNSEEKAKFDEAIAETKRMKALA

[10] = inhibition of 3D7 malaria parasite growth – strain 3D7 (AID 2306);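 also: 0% = DMSO wells and 100% = chloroquine plus artemisinin control wells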; settings: P. falciparum 3D7 erythrocytic growth, LDH absorbance, 72 h; at 2 µM; stronger effect = higher value
[11] = biological target: Calcium-dependent protein kinase 1 (Plasmodium falciparum (isolate 3D7)) (UniProt P62344); test: PfCDPK1 kinase inhibitors, biochemical, TCAMS library (AID 1159585; cut-off not given, nearly all actives have IC50 up to about 0.98 µM;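 also: inhibitors leave more ATP so luminescence rises with inhibition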); settings: recombinant PfCDPK1, Kinase-Glo ATP depletion luminescence
Chain of Calcium-dependent protein kinase 1 (Plasmodium falciparum (isolate 3D7)) (P62344 whole entry, looked up): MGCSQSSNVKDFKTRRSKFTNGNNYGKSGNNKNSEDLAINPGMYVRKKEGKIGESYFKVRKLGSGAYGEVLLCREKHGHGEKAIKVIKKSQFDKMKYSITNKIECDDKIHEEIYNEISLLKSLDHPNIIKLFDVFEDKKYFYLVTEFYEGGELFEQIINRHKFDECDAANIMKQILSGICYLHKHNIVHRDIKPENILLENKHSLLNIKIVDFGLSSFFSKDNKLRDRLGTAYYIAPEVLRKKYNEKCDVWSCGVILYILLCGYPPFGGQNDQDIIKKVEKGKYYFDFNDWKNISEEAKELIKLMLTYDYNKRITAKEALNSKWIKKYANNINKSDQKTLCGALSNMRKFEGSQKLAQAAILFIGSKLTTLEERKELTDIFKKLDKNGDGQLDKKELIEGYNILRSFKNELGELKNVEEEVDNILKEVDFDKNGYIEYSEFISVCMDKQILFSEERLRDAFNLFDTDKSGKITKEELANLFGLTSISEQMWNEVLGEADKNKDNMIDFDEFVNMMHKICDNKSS

[12] = biological target: Plasmodium falciparum protein kinase 6 (PK6, PF3D7_1337100) (UniProt Q8IDW1); test: PfPK6 kinase inhibitors, biochemical, TCAMS library (AID 1159586); settings: recombinant PfPK6, Kinase-Glo ATP depletion luminescence
Chain of Plasmodium falciparum protein kinase 6 (PK6, PF3D7_1337100) (Q8IDW1 1-305): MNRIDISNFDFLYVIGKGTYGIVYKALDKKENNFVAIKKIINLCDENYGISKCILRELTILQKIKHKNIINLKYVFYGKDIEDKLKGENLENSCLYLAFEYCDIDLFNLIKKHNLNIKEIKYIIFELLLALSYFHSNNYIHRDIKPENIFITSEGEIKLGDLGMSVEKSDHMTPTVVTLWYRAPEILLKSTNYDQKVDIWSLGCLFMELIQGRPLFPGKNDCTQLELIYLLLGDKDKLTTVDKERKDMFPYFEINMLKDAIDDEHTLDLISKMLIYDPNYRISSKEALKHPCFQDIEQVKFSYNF

[13] = biological target: Protein kinase 7 (PK7), Plasmodium falciparum 3D7 (PF3D7_0213400) (UniProt Q7YTF7); test: inhibition of Plasmodium PK7 catalytic activity – biochemical, TCAMS antimalarial set, Kinase-Glo luminescence (AID 1159587); settings: recombinant PfPK7, Kinase-Glo ATP depletion luminescence
Chain of Protein kinase 7 (PK7), Plasmodium falciparum 3D7 (PF3D7_0213400) (Q7YTF7 1-343): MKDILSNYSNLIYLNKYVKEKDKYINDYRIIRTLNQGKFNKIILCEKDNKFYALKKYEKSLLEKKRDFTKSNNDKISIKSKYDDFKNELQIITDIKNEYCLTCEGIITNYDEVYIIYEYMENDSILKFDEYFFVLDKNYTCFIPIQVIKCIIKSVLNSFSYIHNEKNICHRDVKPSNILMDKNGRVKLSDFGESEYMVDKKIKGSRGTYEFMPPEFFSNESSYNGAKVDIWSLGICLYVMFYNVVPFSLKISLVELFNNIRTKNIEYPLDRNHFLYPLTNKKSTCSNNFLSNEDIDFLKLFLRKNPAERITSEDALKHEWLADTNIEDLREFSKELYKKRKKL

[14] = biological target: Calcium-dependent protein kinase 4 (Plasmodium falciparum (isolate 3D7)) (UniProt Q8IBS5); test: PfCDPK4 kinase inhibitors, biochemical, TCAMS library (AID 1159588; cut-off not given, nearly all actives have IC50 up to about 0.91 µM); settings: recombinant PfCDPK4, Kinase-Glo ATP depletion luminescence
Chain of Calcium-dependent protein kinase 4 (Plasmodium falciparum (isolate 3D7)) (Q8IBS5 whole entry, looked up): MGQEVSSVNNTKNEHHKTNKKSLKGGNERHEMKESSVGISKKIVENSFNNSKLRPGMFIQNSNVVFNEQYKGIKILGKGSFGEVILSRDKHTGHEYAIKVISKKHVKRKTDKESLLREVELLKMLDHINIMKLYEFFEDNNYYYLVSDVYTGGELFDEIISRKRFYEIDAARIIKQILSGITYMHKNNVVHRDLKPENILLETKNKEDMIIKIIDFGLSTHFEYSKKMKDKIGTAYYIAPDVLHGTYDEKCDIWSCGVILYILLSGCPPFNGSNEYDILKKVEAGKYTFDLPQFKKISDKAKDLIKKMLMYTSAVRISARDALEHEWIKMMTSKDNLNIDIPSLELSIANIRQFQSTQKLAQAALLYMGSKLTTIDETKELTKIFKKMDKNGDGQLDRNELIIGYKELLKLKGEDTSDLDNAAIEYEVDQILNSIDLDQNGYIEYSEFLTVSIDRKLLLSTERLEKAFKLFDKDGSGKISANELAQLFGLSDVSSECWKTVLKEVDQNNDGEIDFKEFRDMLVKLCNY

[15] = hESC survival regulators, cell-based (AID 493140); settings: human embryonic stem cell survival screen; stronger effect = higher value;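 also: cells exposed to compounds for four days before counting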
[16] = measured here: relative caspase fold change +Dox/-Dox
[17] = measured here: total cells with miR-34 induction, stronger effect = lower value
[18] = measured here: total cells without miR-34 induction

NNCc1cccc(O)c1
inactive: period change [1] -0.07 h | inhibition [2] 15.8%

O=C(O)COc1cc(Cl)c(Cl)cc1Cl
inactive: inhibition [2] 6.47% | luciferase signal [3] 60 AU

COP(=S)(OC)Oc1ccc([N+](=O)[O-])cc1
inactive: inhibition [2] -0.396% | luciferase signal [3] 72 AU

CC(C)=CCC[C@]1(C)C=Cc2c(O)c3c(c(CC=C(C)C)c2O1)O[C@]12C(=C[C@@H]4C[C@H]1C(C)(C)O[C@@]2(C/C=C(/C)C(=O)O)C4=O)C3=O
inactive: inhibition [2] -17.6% | luciferase signal [3] 72 AU

COC(=O)COc1cc(Cl)c(Cl)cc1Cl
inactive: inhibition [2] -16.9% | luciferase signal [3] 92 AU

CC(=O)O[C@@H]1C[C@H]2C(C)(C)C(=O)C=C[C@]2(C)[C@H]2CC[C@]3(C)C(=CC(=O)O[C@H]3c3ccoc3)[C@@]21C
inactive: inhibition [2] 4.47% | luciferase signal [3] 44 AU

C[C@@H]1CC[C@@]2(NC1)O[C@H]1C[C@H]3[C@@H]4CC=C5C[C@@H](O)CC[C@]5(C)[C@H]4CC[C@]3(C)[C@H]1[C@@H]2C
9310: cell count [5, 17]
inactive: parasite load remaining [4] 86.7% | inhibition [2] 11.8% | fold change ([5]; stronger effect = lower value) 0.905 | luciferase signal [3] 48 AU
1.06: fold change [5, 16]
95.9%: viability [4]
10300: cell count [5, 18]

CNC(=O)Oc1cccc2c1OC(C)(C)C2
inactive: inhibition [2] -14.7% | luciferase signal [3] 44 AU

COc1cc2c(cc1O)C[C@H]1c3c(cc(O)c(OC)c3-2)CCN1C
inactive: fluorescence slope change [6] 14.6% | parasite load remaining [4] 91.1% | inhibition [2] 3.02% | fold change ([5]; stronger effect = lower value, cell number ratio, induced over uninduced) 0.885 | luciferase signal [3] 56 AU
9040: cell count [5, 18]
8000: cell count [5, 17]
118%: viability [4]
1.54: fold change [5, 16]

CN(c1cc(NC(=O)c2ccccc2)ccn1)C1CCN(Cc2cccc(F)c2)CC1
active: growth inhibition [7] 94% | growth inhibition [10] 92%
inactive: inhibition [8] -6% | inhibition [9] -3% | outcome [11] | outcome [12] | outcome [13] | outcome [14]

CC[C@@H](C)C(=O)O[C@H]1[C@H](O)[C@H]2[C@@H](CN3C[C@@H](C)CC[C@H]3[C@@]2(C)O)[C@@H]2C[C@]34O[C@]5(O)[C@@H](OC(=O)[C@@](C)(O)CC)CC[C@@]3(C)[C@@H]5[C@@H](OC(C)=O)[C@@H](OC(C)=O)[C@H]4[C@@]21O
inactive: inhibition [2] -7.64% | luciferase signal [3] 108 AU

CC(N)C(O)c1ccc(O)c(O)c1 (stereo not drawn)
inactive: survival [15] 3.67 | inhibition [2] -5.53%

C/C=C(\C)C(=O)O[C@H]1C[C@@H](OC(C)=O)[C@@]2(C(=O)OC)CO[C@H]3[C@@H](O)[C@@](C)([C@]45O[C@@]4(C)[C@H]4C[C@@H]5O[C@@H]5OC=C[C@@]54O)[C@H]4[C@]1(CO[C@]4(O)C(=O)OC)[C@@H]32
inactive: inhibition [2] 3.41% | luciferase signal [3] 12 AU

O=C(/C=C/c1cc(F)cc(C(F)(F)F)c1)N1CCC(CN2CCC(c3c[nH]c4ccccc34)CC2)CC1
inactive: inhibition [8] 32% | inhibition [9] 3% | outcome [11] | outcome [12] | outcome [13] | outcome [14]
active: growth inhibition [7] 74% | growth inhibition [10] 101%

COc1ccccc1CNCC(O)c1cc(C(F)(F)F)ccc1C(F)(F)F (stereo not drawn)
inactive: inhibition [8] 10% | inhibition [9] 5% | outcome [11] | outcome [12] | outcome [13] | outcome [14]
active: growth inhibition [7] 95% | growth inhibition [10] 101%

NC(=O)CN1CC=C(c2c[nH]c3ccc(Br)cc23)CC1
inactive: growth inhibition [7] 0% | inhibition [8] 30% | inhibition [9] -12% | outcome [11] | outcome [12] | outcome [13] | outcome [14]
active: growth inhibition [10] 83%

Cc1cccc2[nH]cc(C3CCN(CC4CCC(NC(=O)/C=C/c5ccc(Cl)c(Cl)c5)CC4)CC3)c12 (stereo not drawn)
inactive: inhibition [9] -4% | outcome [11] | outcome [12] | outcome [13] | outcome [14]
active: growth inhibition [7] 97% | inhibition [8] 88% | growth inhibition [10] 101%

O=C(/C=C/c1ccc(Cl)c(Cl)c1)N1CCC(CN2CC[C@H](c3c[nH]c4ccccc34)[C@@H](O)C2)CC1
inactive: growth inhibition [7] 14% | inhibition [8] 37% | inhibition [9] -7% | outcome [11] | outcome [12] | outcome [13] | outcome [14]
active: growth inhibition [10] 99%

COCCNCc1ccc(-c2ccc(CN(C(=O)Nc3ccccc3)C3CCN(Cc4ccccc4)CC3)cc2)cc1
inactive: growth inhibition [7] 39% | inhibition [8] 16% | inhibition [9] -5% | outcome [11] | outcome [12] | outcome [13] | outcome [14]
active: growth inhibition [10] 98%

CCCC(=O)c1c(O)c2ccccc2oc1=O
active: growth inhibition [10] 93%
inactive: growth inhibition [7] 1% | inhibition [8] 11% | inhibition [9] -5% | outcome [11] | outcome [12] | outcome [13] | outcome [14]

CC[C@H]1CN2CC[C@@H]1C[C@H]2[C@H](O)c1cc(N2CCC(C)CC2)nc2ccc(OC)cc12
inactive: inhibition [8] 16% | inhibition [9] 1% | outcome [11] | outcome [12] | outcome [13] | outcome [14]
active: growth inhibition [7] 98% | growth inhibition [10] 99%

CCOC(=O)c1c(C)n(C2CCCCC2)c2cc(Br)c(O)cc12
active: growth inhibition [7] 71% | growth inhibition [10] 98%
inactive: inhibition [8] 1% | inhibition [9] -3% | outcome [11] | outcome [12] | outcome [13] | outcome [14]

Cc1[nH]c2cc(F)ccc2c1C1=CCN(CCCCC2(C)C(=O)Nc3c(F)cccc32)CC1 (stereo not drawn)
active: growth inhibition [7] 89% | growth inhibition [10] 96%
inactive: inhibition [8] 15% | inhibition [9] -7% | outcome [11] | outcome [12] | outcome [13] | outcome [14]

CN1CC=C(c2c[nH]c3ccc(OC(=O)c4ccccc4)cc23)C1
active: growth inhibition [7] 97% | growth inhibition [10] 96%
inactive: inhibition [8] 12% | inhibition [9] 1% | outcome [11] | outcome [12] | outcome [13] | outcome [14]

— PubChem BioAssay
